The assay can be described thus: chemical genetic growth profiling, strain panel (AID 1159580).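 Note: tested at 20 µM; growth read once vehicle control cultures reached saturation at 30 °C; 1 = growth at the plate median or of vehicle wells; lower values mean less growth of the strain.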 The conditions noted are these: S. cerevisiae deletion strains, growth OD.
[1] abbreviates: locus YHR030C, strain SLT2, active compounds read low.
[2] abbreviates: locus YAL013W, strain DEP1, active compounds read low.
[3] abbreviates: locus YBR229C, strain ROT2, active compounds read low.
Setting [4] is: locus YDL101C, strain DUN1, active compounds read low.
[5] abbreviates: locus YDR150W, strain NUM1, active compounds read low.
Where [6] appears, read: locus YEL061C, strain CIN8, active compounds read low.
[7] abbreviates: locus YGR078C, strain PAC10, active compounds read low.
Setting [8] is: locus YHR087W, strain rtc3, active compounds read low.
[9] abbreviates: locus YJR043C, strain POL32, active compounds read low.
Where [10] appears, read: locus YJR075W, strain HOC1, active compounds read low.
Where [11] appears, read: locus YKL190W, strain CNB1, active compounds read low.
Setting [12] is: locus YLR039C, strain RIC1, active compounds read low.
[13] abbreviates: locus YLR058C, strain SHM2 (second series), active compounds read low.
Setting [14] is: locus YLR085C, strain ARP6, active compounds read low.
The mark [15] stands for this setting: locus YLR262C, strain YPT6, active compounds read low.
[16] abbreviates: locus YML094W, strain GIM5, active compounds read low.
The mark [17] stands for this setting: locus YMR219W, strain ESC1, active compounds read low.
Where [18] appears, read: locus YMR263W, strain SAP30, active compounds read low.
[19] abbreviates: locus YNL153C, strain GIM3, active compounds read low.
The mark [20] stands for this setting: locus YNL298W, strain CLA4 (second series), active compounds read low.
[21] abbreviates: locus YNL322C, strain KRE1, active compounds read low.
The mark [22] stands for this setting: locus YNR030W, strain Alg12, active compounds read low.
[23] abbreviates: locus YPL055C, strain LGE1, active compounds read low.
[24] abbreviates: locus YPL241C, strain CIN2, active compounds read low.
The mark [25] stands for this setting: locus YPR135W, strain CTF4, active compounds read low.

SMILES strings stand for the structures. Screen size: about 5,500 compounds; about 2,000 (36%) were called active. Another 18% or so got no clear call; they are omitted. This is one part of the list. A number with no mark means an inactive call. Cut-off read from the data, not from the text of the source: active = normalized growth mostly below about 0.91 (no sharp cut-off); inconclusive = no clear call, values can overlap the other calls; inactive = mostly above about 0.92.

With `CCN(CC)CCNC(C(=O)OCCC(C)C)c1ccccc1` (stereo not given), the normalized growth is 0.984 under setting [1]; 0.986 (locus YHR079C, strain IRE1, active compounds read low); 0.979 (locus YJL095W, strain BCK1, active compounds read low); 0.913 (locus YJR066W, strain TOR1, active compounds read low); 1.03 (locus YLR113W, strain HOG1, active compounds read low); 0.916 (locus YNL183C, strain NPR1, active compounds read low). The normalized growth (locus YOR231W, strain MKK1, active compounds read low) was 0.978 and the normalized growth (locus YPL256C, strain CLN2, active compounds read low) was 0.964.
Regarding `O=[N+]([O-])c1ccc2nsnc2c1`, the normalized growth under setting [2] was 0.836 (active); the normalized growth under setting [3] was 0.643 (active); the normalized growth under setting [4] is 0.583 (active); the normalized growth under setting [5] is 0.825; the normalized growth under setting [6] is 0.626 (active); the normalized growth under setting [7] is 0.699 (active). The normalized growth is, setting by setting: (locus YGR229C, strain SMI1, active compounds read low) 0.979; under setting [1], 0.109 (active); under setting [8], 0.649 (active); under setting [9], 0.828 (active); under setting [10], 0.55 (active); under setting [11], 0.604 (active). Also, the normalized growth was 0.795 under setting [12]; 0.824 (active) under setting [13]; 0.227 (active) under setting [14]; 0.83 under setting [15]; 0.533 (active) under setting [16]; 0.833 (active) under setting [17]. Moreover, the normalized growth under setting [18] is 0.8 (active); the normalized growth (locus YNL128W, strain TEP1, active compounds read low) is 0.304 (active); the normalized growth under setting [19] was 0.738 (active); the normalized growth under setting [20] was 0.361 (active); the normalized growth under setting [21] is 0.999; the normalized growth under setting [22] is 0.534 (active). In addition, the normalized growth is 0.496 (active) (locus YOL006C, strain TOP1, active compounds read low); 0.805 (active) under setting [23]; 0.286 (active) under setting [24]; 0.233 (active) under setting [25].
With `CC(=O)Nc1cc([N+](=O)[O-])ccc1-n1cc(C)c(C(F)(F)F)n1`, the normalized growth is 0.966 under setting [2]; 0.985 under setting [3]; 0.978 (locus YCL061C, strain MRC1, active compounds read low); 0.986 under setting [4]; 0.947 under setting [5]; 0.998 under setting [6]. For the same compound, the normalized growth runs as follows: under setting [7], 0.996; under setting [1], 0.871; under setting [8], 0.982; under setting [9], 1; under setting [10], 0.973; under setting [11], 0.992. For the same compound, the normalized growth reads like this: under setting [12], 0.935; under setting [13], 0.988; under setting [14], 0.94; under setting [15], 0.928; under setting [16], 0.963; under setting [17], 0.988. In addition, the normalized growth is, setting by setting: under setting [18], 0.917; under setting [19], 0.985; under setting [20], 0.962; under setting [21], 0.981; under setting [22], 0.962; under setting [23], 0.931. The normalized growth under setting [24] was 1.03 and the normalized growth under setting [25] was 0.905.
`O=[N+]([O-])c1ccc2nc(N3CCNCC3)ccc2c1`: the normalized growth runs as follows: under setting [2], 0.999; (locus YAL040C, strain CLN3, active compounds read low) 0.985; (locus YCL061C, strain MRC1 (second series), active compounds read low) 0.995; under setting [5], 0.994; (locus YDR363W, strain ESC2, active compounds read low) 1.04; (locus YER002W, strain NOP16, active compounds read low) 1.01. The normalized growth by setting is: under setting [7], 1; (locus YMR307W, strain GAS1, active compounds read low) 1; (locus YNL175C, strain NOP13, active compounds read low) 1; (locus YNL197C, strain WHI3, active compounds read low) 1; (locus YNL224C, strain SQS1, active compounds read low) 1.01; (locus YOR083W, strain WHI5 (second series), active compounds read low) 1.01. Besides, the normalized growth under setting [24] was 1.01.

(Values after PubChem BioAssay AID1159580 (chemical genetic matrix, 2015).)
